{
  "source": "PubChem BioAssay AID524",
  "about": "(The Scripps Research Institute Molecular Screening Center, 2006)",
  "note": "Hit rate of the full screen: of about 65,000 compounds, about 95 (0.1%) were called active. The full list was thinned out, with actives kept by preference. A number with no mark means an inactive call.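 The calls were made as follows: active = inhibition above the screen-wide mean inhibition plus 3 SD (cut at about 21% in these data); inactive = the rest.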",
  "data": [
    {"biological_target": "cAMP-dependent protein kinase catalytic subunit alpha (Homo sapiens) (UniProt P17612)", "assay": "PKA catalytic subunit kinase inhibition – biochemical, ATP-depletion luminescence, Kemptide substrate, primary screen (AID 524)", "conditions": "PKA Kemptide phosphorylation, Kinase-Glo ATP luminescence; at 6 µM; active compounds read high", "values": [
      {"smiles": "CCOc1ccccc1Oc1cn[nH]c1-c1ccc(OC)cc1O", "inhibition": "-1.5%"},
      {"smiles": "CC(=O)c1cc2c(cc1N)OCO2", "inhibition": "1.2%"},
      {"smiles": "CCCCCCOC(=O)NCC(O)c1ccccc1", "note": "(centres undefined)", "inhibition": "3.5%"},
      {"smiles": "CN1C(=O)c2ccccc2C(C(=O)NCCCN2CCCC2)C1c1c[nH]c2ccccc12", "note": "(centres undefined)", "inhibition": "2.4%"},
      {"smiles": "CN(CCc1ccccn1)S(=O)(=O)c1ccc2c3c(cccc13)C(=O)N2", "inhibition": "4.5%"},
      {"smiles": "CCCCOc1ccccc1/C=c1/sc2nc(-c3oc4ccccc4c3C)nn2c1=O", "inhibition": "2%"},
      {"smiles": "CCOc1ncccc1C(=O)OCc1cn2cc(Cl)ccc2n1", "inhibition": "8.2%"},
      {"smiles": "CN(C)S(=O)(=O)c1ccc(Oc2ccc(S(=O)(=O)N(C)C)cc2)cc1", "inhibition": "9%"},
      {"smiles": "CC(C)Cc1ccc(S(=O)(=O)N2CCN(C(=O)c3ccco3)CC2)cc1", "inhibition": "7%"},
      {"smiles": "Fc1ccccc1OCCCCn1cncn1", "inhibition": "2.8%"},
      {"smiles": "Cn1c(=O)[nH]c(=O)c2c1nc(CN1CCN(c3ccccc3F)CC1)n2CCc1ccccc1", "inhibition": "1.4%"},
      {"smiles": "O=C(Nc1nc(-c2ccncc2)cs1)C1COc2ccccc2O1", "note": "(centres undefined)", "inhibition": "103% (active)"},
      {"smiles": "O=C(CSc1nnc(-c2ccoc2)o1)N1CCOCC1", "inhibition": "-16.1%"},
      {"smiles": "Cc1cc(C)c(C#N)c(SCc2ccc3c(c2)OCO3)n1", "inhibition": "7.3%"},
      {"smiles": "COC(=O)c1nc(NC(=O)c2ccc(Cl)cc2)n[nH]1", "inhibition": "5%"},
      {"smiles": "CCCCCCn1c(SCC(=O)c2ccccc2)nc2c1c(=O)[nH]c(=O)n2C", "inhibition": "7.8%"},
      {"smiles": "Cn1c(SCC(=O)Nc2cccc(NC(=O)c3cccs3)c2)nnc1-c1ccncc1", "inhibition": "12.7%"},
      {"smiles": "COc1ccccc1CNC(=O)C1CCN(S(C)(=O)=O)CC1", "inhibition": "4.6%"},
      {"smiles": "Nc1nc(SCCOc2ccccc2)n[nH]1", "inhibition": "11.5%"},
      {"smiles": "CN(CC(=O)NC1CCCCC1)S(=O)(=O)c1ccc(Br)s1", "inhibition": "4%"},
      {"smiles": "CCCOc1ccc(Cn2c(O)cc(=O)[nH]c2=O)cc1", "inhibition": "7.5%"},
      {"smiles": "CN(C(=O)COc1ccccc1)c1nnc(-c2ccncc2)s1", "inhibition": "29.1% (active)"},
      {"smiles": "Cc1cc(C(=O)OCC(=O)NCc2ccco2)c(C)n1-c1ccccc1", "inhibition": "0.4%"},
      {"smiles": "c1ccc(CCc2nc(-c3ccncc3)no2)cc1", "inhibition": "6.7%"},
      {"smiles": "COc1ccc2[nH]c(=O)c(CN(CC3CCCO3)C(=O)Nc3ccccc3)cc2c1", "note": "(centres undefined)", "inhibition": "-4.5%"},
      {"smiles": "CN(Cc1ccccc1)c1nc2c(c(=O)[nH]c(=O)n2C)n1CCSc1nc2ccccc2[nH]1", "inhibition": "2.7%"},
      {"smiles": "CC(C)CNS(=O)(=O)c1ccc(OCC(=O)Nc2ccc3c(c2)OCO3)c(Cl)c1", "inhibition": "4.9%"},
      {"smiles": "O=C(O)COc1nsnc1N1CCOCC1", "inhibition": "-0.4%"},
      {"smiles": "Cc1cccc(OCc2nnc(SCc3nc4cc(C(F)(F)F)ccc4c(=O)[nH]3)o2)c1", "inhibition": "3.4%"},
      {"smiles": "CC(NC(=O)c1ccc(Cl)cc1)C(=O)N1CCCCC1", "note": "(centres undefined)", "inhibition": "8.7%"},
      {"smiles": "Cc1ccc(S(=O)(=O)N2CCOCC2)cc1C(=O)NCc1ccc(F)cc1", "inhibition": "8.8%"},
      {"smiles": "CN(C(=O)c1ccno1)c1nnc(-c2cccnc2)s1", "inhibition": "2.6%"},
      {"smiles": "CCc1cc(Br)ccc1NC(=O)C1CCCO1", "note": "(centres undefined)", "inhibition": "12.3%"},
      {"smiles": "Cc1ccn2cc(C(=O)NC3CCN(Cc4ccccc4)CC3)nc2c1", "inhibition": "4.5%"},
      {"smiles": "COc1cccc(-n2cc(C(=O)O)c3ccccc3c2=O)c1", "inhibition": "12.3%"},
      {"smiles": "CC(C)(C)NC(=O)C(c1ccco1)N(Cc1ccc2c(c1)OCO2)C(=O)Cn1nnc2ccccc21", "note": "(centres undefined)", "inhibition": "-2.7%"},
      {"smiles": "O=C(NCc1ccc2c(c1)OCO2)c1cc2c(s1)CS(=O)(=O)C2", "inhibition": "5.5%"},
      {"smiles": "CCc1cccc2c3c([nH]c12)C(CC)(CC(=O)O)OCC3", "note": "(centres undefined)", "inhibition": "-6.8%"},
      {"smiles": "O=C(CN1CCN(C2CCCCC2)CC1)Nc1ccccc1N1CCCCC1", "inhibition": "1.9%"},
      {"smiles": "Cc1cc2ccccc2n2c(SCC(=O)N3CCN(C(=O)c4ccco4)CC3)nnc12", "inhibition": "8.5%"},
      {"smiles": "CC(=O)Nc1cccc(NC(=O)c2c(-c3ccccc3)noc2C)c1", "inhibition": "-5.3%"},
      {"smiles": "COc1ccc2c(c1)OC(O)(C(F)(F)C(F)F)CC2=O", "note": "(centres undefined)", "inhibition": "4.1%"},
      {"smiles": "CCn1cc(C(=O)NCC2COc3ccccc3O2)c2cc(OC)c(OC)cc2c1=O", "note": "(centres undefined)", "inhibition": "2.4%"},
      {"smiles": "CCOC(=O)N1CCN(CC(=O)c2c(C)[nH]c3ccccc23)CC1", "inhibition": "-3.4%"},
      {"smiles": "COc1ccc(OC)c2[nH]c(=O)c(CCNC(=O)C(C)(C)C)cc12", "inhibition": "2.9%"},
      {"smiles": "CCOc1nc(-c2ccc(OC)cc2)ccc1-c1noc(-c2cc(OC)c(OC)c(OC)c2)n1", "inhibition": "-0.3%"},
      {"smiles": "O=C(Cn1nnc(-c2ccc(CN3CCOCC3)cc2)n1)NC1CCCCC1", "inhibition": "10.1%"},
      {"smiles": "Cc1cc(C(=O)CC#N)c(C)n1CC(F)(F)F", "inhibition": "6%"},
      {"smiles": "CCCNS(=O)(=O)c1ccc2c(c1)CCCN2C(C)=O", "inhibition": "9.1%"},
      {"smiles": "CCCn1c(SCC(=O)Nc2c(C)cccc2C)nnc1C(C)C", "inhibition": "4.9%"},
      {"smiles": "O=C(NCc1ccc(Cl)cc1)c1cc2c(nc3sccn32)s1", "inhibition": "2.8%"},
      {"smiles": "CCCc1cc(=O)n2[nH]c(SCc3ccccc3)nc2n1", "inhibition": "5.4%"},
      {"smiles": "COc1ccc(C(c2nnnn2Cc2cccs2)N2CCN(c3ccccc3)CC2)cc1OC", "note": "(centres undefined)", "inhibition": "7.6%"},
      {"smiles": "COc1ccc2[nH]c(=O)c(CN(Cc3nnnn3CCc3ccccc3)CC3CCCO3)cc2c1", "note": "(centres undefined)", "inhibition": "-2.5%"},
      {"smiles": "CCCCn1c(SCC(=O)N2CCC(C(=O)OCC)CC2)nc2cc(S(N)(=O)=O)ccc21", "inhibition": "2.4%"},
      {"smiles": "COc1cccc(N2CC(C(=O)Nc3c(C)cccc3C)CC2=O)c1", "note": "(centres undefined)", "inhibition": "4.7%"},
      {"smiles": "COC(CCN(C)C)(c1ccccc1)c1ccccc1", "inhibition": "9.3%"},
      {"smiles": "COc1ccccc1Cn1c(=S)[nH]c2cc(C(=O)N3CCN(C)CC3)ccc2c1=O", "inhibition": "4.3%"},
      {"smiles": "COCCNC(=S)c1ccc(OC)cc1", "inhibition": "5.8%"},
      {"smiles": "CCOC(=O)c1sc(NC(=O)CSc2nnc(-c3ccco3)o2)c(C(=O)OCC)c1C", "inhibition": "-4.6%"},
      {"smiles": "N#Cc1nc(COc2ccc(Cl)cc2)oc1N1CCCC1", "inhibition": "-3%"},
      {"smiles": "Cc1noc(C)c1C(=O)OCC(=O)/C=C1\\N(C)c2ccccc2C1(C)C", "inhibition": "6.8%"},
      {"smiles": "c1ccc(CCn2nnnc2CN2CCN(C3CCCC3)CC2)cc1", "inhibition": "-3.2%"},
      {"smiles": "CCCOc1ccc(-c2nc(N)n[nH]2)cc1", "inhibition": "-2.2%"}
    ]}
  ]
}
